# A selection: hits, their analogues and other compounds. The true share with any hit is near 27%.
# CYP2C19 act = cytochrome P450 2C19 (human) activation. recombinant CYP2C19, luciferin-H EGE luminescence; active compounds read high; 0 = fully inhibited enzyme, 1 = untreated enzyme. activation factor at 5 µM. 96,000 tested, under 10 active. AID 1025;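 active = activation factor of at least 2 at 5 µM in the primary screen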;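 also: 0 = wells with 2.5 mM tranylcypromine and 1 = vehicle-only wells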
# CYP2C9 inhib = human CYP2C9 inhibition; P11712; CYP2C9 Supersomes, luciferin-H conversion, luminescence; inhibition, % at 5 µM; hit rate 20% among 96,000; AID 777;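 active = blocking of liver enzyme CYP2C9 beyond about 50% at 5 µM, limit read from the data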
# CYP2C9 activ = increases human cytochrome P450 2C9 activity; P11712; recombinant CYP2C9, luciferin-H conversion, luminescence; active compounds read high; factor 1 = untreated enzyme, 0 = blocked; activation factor at 5 µM; hit rate 1.4% among 96,000; AID 1024;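 active = activation factor of 2 or more for CYP2C9 at a 5 µM dose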;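 also: 0 = sulfaphenazole-blocked wells and 1 = vehicle-only wells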
# sEH inhibitor = blocks human soluble epoxide hydrolase activity. hit rate 0.34% among 91,000. inhibition, % at 2 µM. recombinant human sEH enzymatic activity assay; in the data active = inhibition above about 80%
# Target sequence (P34913 whole entry, looked up): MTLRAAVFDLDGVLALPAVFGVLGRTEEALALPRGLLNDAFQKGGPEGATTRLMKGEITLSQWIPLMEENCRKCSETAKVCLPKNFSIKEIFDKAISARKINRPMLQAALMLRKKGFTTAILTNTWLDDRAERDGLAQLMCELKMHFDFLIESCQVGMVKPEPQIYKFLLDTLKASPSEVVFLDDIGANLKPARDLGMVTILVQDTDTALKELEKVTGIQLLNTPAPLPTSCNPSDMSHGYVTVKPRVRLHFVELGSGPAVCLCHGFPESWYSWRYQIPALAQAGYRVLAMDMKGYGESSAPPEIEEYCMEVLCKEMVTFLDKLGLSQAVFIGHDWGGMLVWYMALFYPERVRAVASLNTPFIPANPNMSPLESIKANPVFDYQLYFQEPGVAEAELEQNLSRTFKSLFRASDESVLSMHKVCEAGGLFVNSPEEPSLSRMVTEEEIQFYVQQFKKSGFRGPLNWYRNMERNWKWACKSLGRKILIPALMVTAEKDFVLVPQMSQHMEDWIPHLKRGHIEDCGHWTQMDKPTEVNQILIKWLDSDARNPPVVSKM
# sEH act = soluble epoxide hydrolase (human) activation | purified human sEH enzymatic activity, activator screen | hit rate 0.04% among 91,000 | activation, % at 2 µM | P34913; in the data active = activation above about 37%
# CYP2C19 inhib = blocks human cytochrome P450 2C19; P33261; CYP2C19 Supersomes, luciferin-H EGE luminescence, 30 min; inhibition, % at 5 µM; hit rate 21% among 96,000; AID 778;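 active = CYP2C19 inhibition above a set limit at 5 µM in the primary screen, cut at about 50% in these data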;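 also: plate controls were negative control wells for no effect and 2.5 mM tranylcypromine positive control for full effect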
# Numbers without * were called inactive; . = no result given.
SMILES,CYP2C19 act,CYP2C9 inhib,CYP2C9 activ,sEH inhibitor,sEH act,CYP2C19 inhib
CCCCCC(=O)N1CC2(C)CN(C(=O)CCCCC)CC(C)(C1)C2=O,1,-2.9,1,8.1,-6.8,4.2
CSCCC(NS(=O)(=O)c1ccc2c(c1)oc(=O)n2C)C(=O)NC1CCCCC1 (centres undefined),0.3,-8.5,1.1,-16.1,16.1,71.6*
Cc1ccc(Nc2nc(C(=O)NCCCN3CCOCC3)cs2)cc1,0.7,25.5,0.7,-10.7,12.6,27.6
CS(=O)(=O)c1ccc(Cl)c(NC(=O)C2CC(=O)N(Cc3ccccc3)C2)c1 (centres undefined),0.7,68.5*,0.3,-2.8,4.5,28.9
CCC(=O)Nc1nc2ccccc2n1CCN1CCOCC1,1,4.2,1,-3.0,4.3,0.6
COc1cccc(C2CC(c3c(Cl)cccc3Cl)n3nc(N)nc3N2)c1 (centres undefined),0.8,8.8,0.9,8.2,-8.4,19.2
CCCCNC(=O)CSc1nc2ccsc2c(=O)n1C1CCN(C(=O)OCC)CC1,0.6,56.0*,0.4,-1.3,4.3,36.2
O=C1C=C(Nc2cccc(O)c2)CC(c2ccco2)C1 (centres undefined),.,.,.,7.5,-4.5,.
Cc1c(NC(=O)C(C)Sc2nc3ccccc3c(=O)n2CCO)c(=O)n(-c2ccccc2)n1C (centres undefined),0.9,57.7*,0.4,-1.8,2.0,14.8
CCOC(=O)c1cccc(NC(=O)C2CCCN(S(=O)(=O)c3c(C)nn(C)c3C)C2)c1 (centres undefined),0.2,92.9*,0.1,.,.,83.3*
O=C(c1ccco1)N(CCCN1CCOCC1)c1nc(-c2ccc(F)cc2)cs1,0.6,66.8*,0.3,5.4,-4.2,36.7
Cn1nnc2cc(NC(=O)N3CC4(C)CC3CC(C)(C)C4)ccc21 (centres undefined),0.9,17.9,0.8,3.2,-3.2,8.2
Cc1[nH]c2ccc(-c3nnc(SCC(=O)NCc4ccco4)n3Cc3ccccc3)cc2c1C,0.7,65.5*,0.3,-0.4,1.8,32.0
O=[N+]([O-])c1ccc(C2CCCC/C2=N\OCc2cccc(F)c2)c([N+](=O)[O-])c1 (centres undefined),0.7,29.9,0.7,-15.8,18.7,32.5
CC(=O)NC(CCS(C)(=O)=O)C(=O)Nc1cc(C)on1 (centres undefined),.,.,.,-0.8,0.7,.
CC(C)(C)NS(=O)(=O)c1ccc(CCC(=O)Nc2cc(Cl)ccc2Oc2ccccc2)cc1,0.3,89.7*,0.1,2.0,0.2,73.0*
O=C(Nc1ccccc1)C1CCCCC1,.,.,.,-2.4,4.9,.
CCOC(=O)c1ccc(Nc2cc(C)nc(-c3ccccc3O)n2)cc1,0.6,56.9*,0.4,.,.,35.8
COc1cc(OC)cc(C(=O)NC2CCN(CC(=O)Nc3cccc4ccccc34)CC2)c1,.,.,.,11.6,-8.4,.
O=C(NC1CCCCCCC1)c1ccc2c(c1)OCO2,0.7,7.6,0.9,53.9,-55.0,31.3
CCC(C)c1ccc2oc(-c3ccc(NC(=O)Cn4cnc5c(=O)n(C)c(=O)n(C)c54)cc3)nc2c1 (centres undefined),0.9,48.2,0.5,-0.2,1.6,11.8
CCC(=O)N(Cc1cc2cc(OC)ccc2[nH]c1=O)c1cccc(C)c1,1.1,-6.4,1.1,8.3,-6.8,-9.9
Clc1ccccc1OCc1nc(-c2ccccn2)no1,0.2,22.3,0.8,7.7,-6.2,84.7*
Cc1ccc2nc(Cc3ccc(N)cc3)[nH]c2c1,0.2,9.9,0.9,-13.2,17.9,82.3*
C/C(=C\c1ccccc1)CN1CCN(c2cccc(Cl)c2)CC1,0.9,11.8,0.9,-0.1,0.0,7.5
SMILES,CYP2C19 act,CYP2C9 inhib,CYP2C9 activ,sEH inhibitor,sEH act,CYP2C19 inhib
COc1ccc(CN(C(=O)c2ccco2)c2ccccc2)cc1,.,.,.,10.2,-5.6,.
c1ccc(CSc2ncnc3c2cnn3Cc2ccccc2)cc1,0.9,19.3,0.8,-4.0,3.1,11.9
CCCc1cc(C(=O)NCc2ccco2)no1,0.7,5.7,0.9,-4.1,5.9,28.2
O=C(OCn1nnc2ccccc2c1=O)c1ccco1,0.8,10.3,0.9,.,.,15.7
O=C(Oc1ccc(Cl)c2cccnc12)N1CCCCC1,0.5,27.9,0.7,.,.,54.7*
CCn1c(SCC(=O)NCCc2ccc(F)cc2)nnc1-c1cccs1,0.9,14.4,0.9,.,.,12.3
O=C(Nc1ccccc1)C1CC(=O)N(c2ccc3c4c(cccc24)CC3)C1 (centres undefined),1,62.0*,0.4,-0.6,3.0,2.6
Cc1cccc(C2CC(c3ccc(F)cc3)Nc3nc(N)nn32)c1 (centres undefined),0.4,4.1,1,12.1,-8.3,58.0*
Cn1c(-c2ccc3ccccc3n2)nc2cnccc21,0.1,53.6*,0.5,-1.3,0.7,88.0*
Cc1cc(C)c(NC2=NCC(=O)N2C2CCCCC2)c(C)c1,0.1,84.7*,0.2,-18.9,17.4,90.5*
Cc1nc(SCC(=O)NCc2ccco2)c2c(C)c(C)sc2n1,0.8,19.8,0.8,6.4,-6.3,22.6
O=C1CC(C(=O)O)C2(CCCC2)O1 (centres undefined),.,.,.,6.0,-0.5,.
CCCn1nnc(NC(=O)c2sc3ccccc3c2Cl)n1,0.4,-7.2,1.1,17.9,-18.1,60.6*
O=C(Oc1ccc(Br)cc1C(=O)/C=C/c1ccccc1F)c1ccco1,.,.,.,6.4,-8.3,.
O=S(=O)(c1ccc(-c2nnc(SCc3ccccc3)o2)cc1)N1CCCC1,0.9,32.9,0.7,-1.7,0.7,13.1
CC(C)CNC(=O)NC(=O)COc1ccc(C=O)cc1,0.1,83.3*,0.2,-0.5,3.7,94.9*
Cn1nnnc1SCC(=O)Nc1ccccc1Cc1ccccc1,0.4,57.8*,0.4,.,.,55.4*
OC(c1ccccc1)C1CN(Cc2ccccc2)CCC1(O)c1ccccc1 (centres undefined),0.3,14.7,0.9,3.8,-0.1,67.2*
O=C(c1cccc(F)c1)N1CCN(c2cccc(C(F)(F)F)c2)CC1,0.1,81.3*,0.2,12.9,-11.8,88.1*
Cc1cc2ccccc2c(=O)n1CC(=O)NCC(=O)N1CCN(c2ccccc2)CC1,1.2,-140.4,2.4*,9.4,-9.8,-17.5
c1ccc2c(c1)oc1c(NCCN3CCOCC3)ncnc12,1,16.2,0.8,5.0,-6.8,0.4
Cc1cccc(CN2CCCC(C(=O)N3CCc4ccccc4C3)C2)c1 (centres undefined),0.4,14.3,0.9,-7.6,10.5,64.5*
COc1ccc(NC2=CC(=O)CC(c3ccccc3)C2)c(OC)c1 (centres undefined),0.4,-22.1,1.2,6.4,-4.2,61.9*
CCN(CC)c1ccc2cc(C(=O)Nc3ccccn3)c(=O)oc2c1,0.5,56.7*,0.4,.,.,45.3

# Screening results as filed in PubChem BioAssay.
